Columns and labels:
Experiment in all cases: PBM binding z-score (relative to random genomic background probes); higher = stronger binding; sequences stand for … in GC…GCGATTGACAGCGTAGAATGAAGG
[1] = system: FXR:RXRa (NR concentration 270 nM, RXRa partner concentration 90 nM)
Summary of the method: (§1)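 Scanned fluorescence from custom Agilent 4×180K protein-binding microarrays was regression-normalized. Binding z-scores use random background probes as reference. Ligand-free nuclear receptor dimers were incubated on the arrays for 1 h and detected with antibodies against each partner (one per run).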

[2] = system: LXRa:RXRa (NR concentration 270 nM, RXRa partner concentration 90 nM)
Summary of the method: as §1

[3] = system: LXRa homodimer (NR concentration 270 nM)
Summary of the method: as §1

[4] = system: LXRb:RXRa (NR concentration 270 nM, RXRa partner concentration 90 nM)
Summary of the method: as §1

[5] = system: LXRb homodimer (NR concentration 270 nM)
Summary of the method: as §1

[6] = system: PPARa:RXRa (NR concentration 270 nM, RXRa partner concentration 90 nM)
Summary of the method: as §1

[7] = system: PPARg:RXRa (NR concentration 180 nM, RXRa partner concentration 90 nM)
Summary of the method: as §1

[8] = system: PPARg:RXRa 270nM:90nM, anti-RXR (NR concentration 270 nM, RXRa partner concentration 90 nM)
Summary of the method: as §1

[9] = system: PPARg:RXRa 30nM:10nM, anti-RXR (NR concentration 30 nM, RXRa partner concentration 10 nM)
Summary of the method: as §1

[10] = system: PPARg:RXRa 90nM:30nM, anti-RXR (NR concentration 90 nM, RXRa partner concentration 30 nM)
Summary of the method: as §1

[11] = system: PPARg:RXRa DBDmut IVT, anti-RXR (DBD mutation: RXRa K156A/R161A, NR concentration 270 nM, RXRa partner concentration 90 nM)
Summary of the method: as §1

[12] = system: PPARg:RXRa IVT, anti-PPARg (NR concentration 270 nM, RXRa partner concentration 90 nM)
Summary of the method: as §1

[13] = system: PPARg DBDmut:RXRa IVT, anti-PPARg (DBD mutation: PPARg1 K132A/R137A, NR concentration 270 nM, RXRa partner concentration 90 nM)
Summary of the method: as §1

[14] = system: PPARg DBDmut IVT, anti-PPARg (DBD mutation: PPARg1 K132A/R137A, NR concentration 270 nM)
Summary of the method: as §1

[15] = system: PPARg homodimer (NR concentration 180 nM)
Summary of the method: as §1

[16] = system: PXR:RXRa (NR concentration 270 nM, RXRa partner concentration 90 nM)
Summary of the method: as §1

[17] = system: PXR homodimer (NR concentration 270 nM)
Summary of the method: as §1

[18] = system: RARa:RXR (NR concentration 270 nM, RXRa partner concentration 90 nM)
Summary of the method: as §1

[19] = system: RARa homodimer (NR concentration 270 nM)
Summary of the method: as §1

[20] = system: RARb:RXRa (NR concentration 270 nM, RXRa partner concentration 90 nM)
Summary of the method: as §1

Sequence | PBM binding z-score [1] | PBM binding z-score [2] | PBM binding z-score [3] | PBM binding z-score [4] | PBM binding z-score [5] | PBM binding z-score [6] | PBM binding z-score [7] | PBM binding z-score [8] | PBM binding z-score [9] | PBM binding z-score [10] | PBM binding z-score [11] | PBM binding z-score [12] | PBM binding z-score [13] | PBM binding z-score [14] | PBM binding z-score [15] | PBM binding z-score [16] | PBM binding z-score [17] | PBM binding z-score [18] | PBM binding z-score [19] | PBM binding z-score [20]
CCTATTAGTTAACCATAAGGGCAACCGAAGCTCG | 0.323 | 0.341 | 0.429 | 0.249 | 0.486 | 0.386 | 0.374 | 0.215 | 0.166 | 0.0193 | 0.296 | 0.65 | 0.701 | 0.763 | 1.71 | 0.409 | 0.723 | 0.812 | 1.42 | 1.41
TCTGCTAGGTCAGTTGGTCCGCTAACGAGCTGCC | 0.769 | 0.595 | -0.724 | 0.186 | 0.781 | 0.869 | -0.334 | 1.28 | 1.13 | 0.949 | 2.64 | 2.46 | 0.84 | 0.95 | -0.535 | -0.0468 | -0.863 | -0.00908 | -1.31 | 3.12
CGTCAAAGTACAACTAAGGTAACGTAAAGCACGC | 0.707 | 0.122 | 0.142 | 0.219 | 0.198 | 0.548 | 0.918 | 0.504 | 0.132 | 0.467 | 0.337 | 0.863 | -0.144 | 0.398 | 0.606 | 0.34 | 0.247 | 2.1 | 0.546 | 1.34
GCTCGGAGGACAAGGTCAGAGATTTGTCCGTAGA | 1.22 | 1.62 | -0.347 | 1.2 | -0.658 | 2.13 | 0.719 | 1.53 | -0.349 | 0.587 | -0.252 | 0.673 | -0.517 | -0.427 | 0.0878 | 1.24 | -0.24 | 1.77 | -0.275 | 3.48
CCTCGAAGGACAACAGGAGGTCAGAGCTGCCAGA | 0.962 | 1.97 | 1.73 | 1.5 | -0.405 | 2.05 | 0.581 | 0.229 | -0.343 | -0.119 | -0.42 | 0.185 | -0.412 | -0.537 | 1.76 | 1.94 | 0.545 | 2.37 | 0.491 | 3.06
TCTCGGAGGACACGAAAGGTCAGAGATCGACATC | 3.24 | 3.71 | 2.64 | 3.32 | 0.0145 | 3.65 | 1.5 | 2.75 | 2.97 | 2.88 | 1.64 | 1.91 | 0.484 | 0.156 | 2.63 | 3.95 | 0.205 | 4.31 | 0.638 | 4.4
AATACAGGGTCCCTAGGCCAGAGTAGGTACGAAT | -0.341 | -0.334 | -0.145 | -0.634 | -0.575 | -0.299 | 0.603 | 0.00679 | 0.133 | 0.0597 | -0.243 | 0.245 | -0.698 | -1.31 | -0.659 | -0.49 | -0.525 | -0.409 | 0.104 | 0.138

— the supplement of paper PMC6555819
